For 20 molecules, outcome and AC50 results are on record in PubChem BioAssay (EPA / NIEHS).

Read-out in experiment [1]: Vascular cell adhesion molecule 1 (VCAM1), VCAM1 (gene 7412)
The experiment is described as follows: BSK_MyoF_VCAM1: BioMAP Diversity Plus: MyoF Assay for Vascular cell adhesion molecule 1 (VCAM1) Biomarker Activity (AID 2284231). The settings on record: primary human lung fibroblasts. The method in brief:
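Steps: fibroblasts from human lung exposed to compound; biomarker quantified by ELISA at 24 h; values analysed for upward change over the DMSO baseline.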

Read-out in experiment [2]: Collagen I, COL1A1 (gene 1277)
Put plainly: BSK_MyoF_CollagenI: BioMAP Diversity Plus: MyoF Assay for Collagen I Biomarker Activity (AID 2284238). The settings on record: primary human lung fibroblasts. In outline:
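Multiplexed primary human lung fibroblast system; Collagen I measured by ELISA at 24 h post-dose. Increases are referenced to DMSO.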

Read-out in experiment [3]: Collagen III, COL3A1 (gene 1281)
Put plainly: BSK_MyoF_CollagenIII: BioMAP Diversity Plus: MyoF Assay for Collagen III Biomarker Activity (AID 2284239). The settings on record: primary human lung fibroblasts. In outline: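 Compounds are added to primary human lung fibroblasts and left for 24 hours. Collagen III is then quantified by ELISA. Analysis takes DMSO as baseline and fits increases in signal.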

Read-out in experiment [4]: Interleukin 17F (IL17F), IL17F (gene 112744)
The experiment is described as follows: BSK_BT_xIL17F: BioMAP Diversity Plus: BT Assay for Interleukin 17F (IL17F) Biomarker Activity (AID 2284243). The settings on record: primary human B cells with PBMC. In outline:
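Measures secreted IL-17F from a human B cell plus PBMC co-culture at 24 h post-dose by Luminex xMAP, with DMSO defining baseline activity.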

Read-out in experiment [5]: Actin alpha 1 (ACTA1), ACTA1 (gene 58)
Put plainly: BSK_MyoF_ACTA1: BioMAP Diversity Plus: MyoF Assay for Actin alpha 1 (ACTA1) Biomarker Activity (AID 2284244). The note with it: primary human lung fibroblasts. The method in brief: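 Human lung fibroblasts (MyoF system) dosed with test chemical for 24 h; α-SMA measured by ELISA. Gain of signal fitted relative to DMSO negative control as baseline.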

Read-out in experiment [6]: Interleukin 2 (IL2), IL2 (gene 3558)
Put plainly: BSK_BT_xIL2: BioMAP Diversity Plus: BT Assay for Interleukin 2 (IL2) Biomarker Activity (AID 2284245). The note with it: primary human B cells with PBMC. The method in brief:
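Human B cells co-cultured with PBMC, exposed to test chemical for 24 h. Secreted IL-2 quantified by Luminex xMAP bead immunoassay; activity fitted in the positive direction relative to DMSO vehicle baseline.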

Read-out in experiment [7]: Basic fibroblast growth factor (bFGF), FGF2 (gene 2247)
Put plainly: BSK_MyoF_bFGF: BioMAP Diversity Plus: MyoF Assay for Basic fibroblast growth factor (bFGF) Biomarker Activity (AID 2284246). The note with it: primary human lung fibroblasts. The method in brief: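 Human lung fibroblasts were dosed with chemicals and bFGF was quantified by ELISA 24 h later. Activity was fitted in the gain-of-signal direction relative to DMSO as negative control and baseline. Parallel SRB total-protein staining tracked overt cytotoxicity.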

Experiment [8] is described as follows: CCTE_Mundy_HCI_Cortical_NOG_BPCount: CCTE's Neurite Outgrowth Assay in rat cortical cells for Branch Point Count, Mundy Lab (AID 2284237). In outline: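 Measured 50.33 h after dosing, this morphology endpoint uses rat primary cortical cultures labelled for betaIII-tubulin. Branch points are quantified by high-content imaging, with DMSO as negative control and baseline.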

Experiment [9] can be described thus: CCTE_Mundy_HCI_hNP1_Casp3_7: CCTE's Caspase-Glo 3/7 Assay in human neuroprogenitor cells for Apoptosis, Mundy Lab (AID 2284240). In outline: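 Neuroepithelial-lineage stem cells from WA09 embryonic cells were treated with chemicals after 40–44 h of culture. Twenty-four hours later, caspase-3/7 activation was detected luminescently after a 30 min room-temperature reagent step, with DMSO as baseline.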

Activity calls are given as the source filed them. How the source made its calls: active means hit-call score of the fitted dose curve at least 0.9, where 1 is the maximum; inactive means score below 0.9.

On to `CC(C)Oc1ccccc1O`, for which the outcome in experiment [1], in experiment [2], in experiment [3], in [4], in experiment [5] and in [6] was inactive. Besides, in experiment [7], the outcome was inactive.

Take `CC(C)(COC(=O)c1ccccc1)COC(=O)c1ccccc1`: the result in experiment [1], in experiment [2], in experiment [3], in [4], in experiment [5] and in experiment [6] was inactive. In addition, the outcome in [7] was inactive.

As for `N#Cc1ccc(CC(=NNC(=O)Nc2ccc(OC(F)(F)F)cc2)c2cccc(C(F)(F)F)c2)cc1`, the outcome in experiment [1], in [8], in experiment [2], in experiment [3], in [9] and in [4] was inactive. Also, the outcome in [5], in experiment [6] and in experiment [7] was inactive.

For `BrC1CCC(Br)C(Br)CCC(Br)C(Br)CCC1Br` (configuration not stated), the outcome in experiment [1], in [2], in experiment [3], in experiment [5] and in [7] was inactive. In addition, the AC50 in experiment [4] is 25 µM (active); in experiment [6], 25.2 µM (active).

On to `CCn1c2ccccc2c2cc(N)ccc21`, for which the result in [1], in experiment [2], in experiment [3], in experiment [4], in [5] and in experiment [6] was inactive. Also, in [7], the outcome was inactive.

On to `CN(CCOc1ccc(CC2SC(=O)NC2=O)cc1)c1ccccn1` (configuration not stated), for which the AC50 was 3.97 µM (active) in experiment [1] and 0.016 µM (active) in experiment [2]. The result in experiment [3], in experiment [4], in experiment [5], in experiment [6] and in [7] was inactive.

`CCCCCCCCCC=O`: the result in experiment [1], in experiment [2], in experiment [3], in experiment [4], in [5] and in experiment [6] was inactive. In [7], the outcome was inactive.

`CCCCC/C=C/C=C/C=O`: the AC50 in [1] was 34.9 µM (active); in [2], 32.4 µM (active); in [3], 32.2 µM (active); in [4] it was 30.7 µM (active); in experiment [5], 31.6 µM (active); in experiment [6], 31.4 µM (active). Further, the AC50 in [7] is 36.8 µM (active).

In the case of `CC(=O)Nc1ccccc1O`, the result in experiment [1], in experiment [2], in experiment [4], in [5], in experiment [6] and in experiment [7] was inactive. In experiment [3], the AC50 was 0.016 µM (active).

For `CN(C)C(=N)N=C(N)N`, the call in experiment [8] and in [9] was inactive.

For `O=C1OC2(c3cc(Br)c(O)c(Br)c3Oc3c2cc(Br)c(O)c3Br)c2c(Cl)c(Cl)c(Cl)c(Cl)c21`, the AC50 in experiment [1] is 5.03 µM (active); in experiment [2], 3.89 µM (active); in experiment [3], 4.52 µM (active); in [5], 5.23 µM (active); in [7], 11.9 µM (active). The outcome in experiment [4] and in experiment [6] was inactive.

For the molecule `O=[N+]([O-])c1cc(C(F)(F)F)ccc1Cl`, the outcome in [1], in experiment [2], in [3], in experiment [4], in experiment [5] and in experiment [6] was inactive. The outcome in [7] was inactive.

In the case of `CC(=O)O[C@]1(C(C)=O)CC[C@H]2[C@@H]3C[C@H](C)C4=CC(=O)CC[C@]4(C)[C@H]3CC[C@@]21C`, the result in experiment [1], in experiment [2], in [3], in experiment [5], in experiment [6] and in experiment [7] was inactive. Besides, the AC50 in experiment [4] was 10 µM (active).

Regarding `CCCCCCCCCCCCCCCCCC(=O)OCC(CC)CCCC` (configuration not stated), the result in experiment [1], in experiment [2], in experiment [3], in [4], in [5] and in experiment [6] was inactive. In addition, the outcome in experiment [7] was inactive.

For the molecule `CCCCCCCCC=O`, the result in [1], in experiment [2], in experiment [3], in experiment [4], in experiment [5] and in experiment [6] was inactive. For the same molecule, the outcome in experiment [7] was inactive.

As for `COC(=O)c1ccc(C)cc1`, the result in experiment [1], in [2], in experiment [3], in [4], in experiment [5] and in experiment [6] was inactive. For the same molecule, in [7], the outcome was inactive.

As to `Cc1ccc2n[nH]nc2c1`, the result in experiment [1], in [2], in [3], in experiment [4], in experiment [5] and in experiment [6] was inactive. Further, the outcome in experiment [7] was inactive.

`Cc1ccc(O)c(C(C)(C)C)c1`: the AC50 was 34.4 µM (active) in [1]; 35.4 µM (active) in experiment [2]; 30.3 µM (active) in experiment [3]; 30.9 µM (active) in [5]; 36.1 µM (active) in experiment [7]. The outcome in experiment [4] and in [6] was inactive.

On to `CCCCC(CC)COC(=O)/C=C\C(=O)OCC(CC)CCCC` (configuration not stated), for which the outcome in experiment [1], in experiment [2], in experiment [3], in [4], in experiment [5] and in experiment [7] was inactive. Moreover, in experiment [6], the AC50 was 20 µM (active).

In the case of `CC(=O)/C=C/C1=C(C)CCCC1(C)C`, the outcome in [1], in [2], in experiment [3], in experiment [4], in experiment [5] and in [6] was inactive. Besides, the result in experiment [7] was inactive.

A word on the AC50: it is the midpoint of the concentration-response curve, whichever way the signal moves.
